From PubChem BioAssay
Activity calls are given as the source filed them. Unless noted, no stated cut-off is given here; in the data, active means inhibition above about 80%; inactive means the rest.

Legend:
[1] = growth inhibition, single agent or in combination, cell-based, chromothripsis tumors, cisplatin or BGB combos (AID 1671449); conditions: LFS_MB_P medulloblastoma cells;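 further: cells exposed for 96 hours; 0% = vehicle DMSO and 100% = killing by high DMSO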
[2] = growth inhibition, single agent and combos, cell-based, chromothripsis tumors, cisplatin or BGB combos (AID 1671450); conditions: HDN33 neuroblastoma cells, stronger effect = higher value;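 further: cells exposed to compound for four days; 0% = vehicle DMSO and 100% = cell killing by high DMSO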
[3] = growth inhibition, single agents and combos, ICB984, cell-based, cisplatin or BGB combos, synergistic combos for chromothripsis tumors (AID 1671451; call rule not given here;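 further: cells exposed for 96 hours before readout; 0% = vehicle DMSO and 100% = killing by high DMSO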); conditions: ICB984 medulloblastoma cells, drug combinations, stronger effect = higher value
[4] = growth inhibition, single agents and combos, LFS_MB_1R, cell-based, cisplatin or BGB combos, synergistic combos for chromothripsis tumors (AID 1671452); conditions: LFS_MB_1R medulloblastoma cells, stronger effect = higher value;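 further: cells exposed for 96 hours before readout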
[5] = growth inhibition, single agents and combos, HTB85, cell-based, BGB or cisplatin IC20 combos, synergistic combos for chromothripsis tumors (AID 1671453); conditions: HTB85 osteosarcoma cells, drug combinations, stronger effect = higher value;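 further: cells exposed for 96 hours before readout; 0% = vehicle DMSO and 100% = high DMSO killing control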
[6] = growth inhibition, single agents and combos, CRL2098, cell-based, BGB or cisplatin IC20 combos, synergistic combos for chromothripsis tumors (AID 1671454); conditions: CRL2098 osteosarcoma cells, drug combinations, stronger effect = higher value;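 further: cells exposed for 96 h before readout; 0% = vehicle DMSO and 100% = killing by high DMSO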
[7] = growth inhibition, single agents and combos, HD-MB03, cell-based, BGB or cisplatin IC20 combos, synergistic combos for chromothripsis tumors (AID 1671455; in the data active means inhibition above about 83%;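 further: 0% = vehicle DMSO and 100% = high DMSO as cytotoxic control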); conditions: HD-MB03 medulloblastoma cells, stronger effect = higher value
[8] = growth inhibition, single agents and combos, UWB1.289, cell-based, BGB or cisplatin combos, synergistic combos for chromothripsis tumors (AID 1671456); conditions: UWB1.289 ovarian carcinoma cells, stronger effect = higher value;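 further: cells exposed to compound for four days; 0% = vehicle DMSO and 100% = killing by high DMSO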
[9] = growth inhibition, single agents and combos, LFS_MB_2R, cell-based, cisplatin combos, synergistic combos for chromothripsis tumors (AID 1671457); conditions: LFS_MB_2R medulloblastoma cells, stronger effect = higher value;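 further: cells exposed to compound for four days before readout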
[10] = growth inhibition, MDA-MB-436, cell-based, BGB or cisplatin combos, synergistic combos for chromothripsis tumors (AID 1671458; call rule not given here;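 further: cells exposed for 96 hours; 0% = vehicle DMSO and 100% = killing by high DMSO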); conditions: MDA-MB-436 breast carcinoma growth inhibition, drug combinations, stronger effect = higher value
[11] = UWB1.289_BRCA1 ovarian cancer growth, cell-based, BGB or cisplatin combinations (AID 1671459); conditions: UWB1.289 BRCA1 ovarian carcinoma, drug combinations, stronger effect = higher value
[12] = drug combination toxicity in non-malignant astrocytes – cell-based, BGB or cisplatin IC20 combos, cytotoxicity control for chromothriptic childhood tumor combination screen (AID 1671460); conditions: Human astrocytes, viability inhibition, drug combinations, at 0.5 µM, stronger effect = higher value;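 further: cells exposed to compounds for 96 hours before viability readout; 0% = vehicle and 100% = killing control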
[13] = BT084 cell growth, single and combined drugs, ICGC_MB145, cisplatin and BGB IC40 combos (AID 1671461); conditions: BT084 medulloblastoma cells, drug combinations, stronger effect = higher value;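 further: cells exposed to drugs for 96 hours; 0% = vehicle DMSO and 100% = high DMSO full killing control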
[14] = RCMB18 cell growth, single agent and combined, cisplatin and BGB IC40 combos (AID 1671462); conditions: RCMB18 medulloblastoma cells, stronger effect = higher value;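 further: cells exposed to compound for four days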
[15] = CRL1545 cell growth, single agent and combined, cisplatin and BGB IC20 combos (AID 1671464); conditions: CRL1545 osteosarcoma cells, stronger effect = higher value;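 further: cells exposed to compound for 96 hours before readout; 0% = vehicle DMSO and 100% = high DMSO killing control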
[16] = measured here: combination with BGB IC40, at 0.05 µM
[17] = measured here: with BGB IC20 combination, at 0.5 µM
[18] = measured here: with cisplatin IC20 combination, at 0.5 µM
[19] = measured here: combination with cisplatin, at 0.5 µM
[20] = measured here: combination with cisplatin, at 5 µM

C[C@@H]1O[C@@H](O[C@@H]2[C@@H](O)[C@H](OCCc3ccc(O)c(O)c3)O[C@H](CO)[C@H]2OC(=O)C=Cc2ccc(O)c(O)c2)[C@H](O)[C@H](O)[C@H]1O
inhibition ([1]; at 0.5 µM, stronger effect = higher value): -19.7% (inactive) | inhibition ([1]; measured here: combination with BGB IC20, at 0.005 µM): -7.94% | inhibition ([1]; measured here: combination with BGB IC40, at 0.005 µM): -47.4% | inhibition [1, 16]: -17.9% | inhibition ([1]; measured here: combination with cisplatin, at 0.5 µM, stronger effect = higher value): -14.4% | inhibition ([1]; measured here: combination with cisplatin, at 5 µM, stronger effect = higher value): -15.6% | inhibition ([2]; BGB combo, at 5 µM): -0.831% | inhibition ([2]; at 0.5 µM): 5.6% (inactive) | inhibition ([2]; cisplatin combo, at 5 µM): 41% | inhibition [2, 17]: 2.02% | inhibition [2, 18]: 15.9% | inhibition ([2]; single agent, at 5 µM): 21.8% | inhibition ([3]; BGB IC20 combo, at 0.005 µM): -21.2% | inhibition ([3]; BGB IC40 combo, at 0.005 µM): -5.21% | inhibition ([3]; BGB IC40 combo, at 0.05 µM): -11.9% | inhibition ([3]; at 0.5 µM): -18.6% (inactive) | inhibition ([3]; cisplatin combo, at 0.05 µM): -17.7% | inhibition ([3]; cisplatin combo, at 0.5 µM): -31.1% | inhibition ([3]; cisplatin combo, at 5 µM): -7.59% | inhibition ([3]; measured here: 5 uM single agent, at 5 µM): -11% | inhibition ([4]; at 0.5 µM): -31.7% (inactive) | inhibition [4, 16]: -26.1% | inhibition [4, 19]: -49.4% | inhibition [4, 20]: -50.3% | inhibition ([5]; at 0.5 µM): -2.22% (inactive) | inhibition ([5]; measured here: with BGB IC20, at 0.5 µM): 11% | inhibition ([5]; measured here: with BGB IC20, at 5 µM): -2.54% | inhibition ([5]; measured here: with cisplatin IC20, at 0.5 µM): -24.2% | inhibition ([5]; measured here: with cisplatin IC20, at 5 µM): 13.7% | inhibition ([5]; single agent, at 5 µM): 14.4% | inhibition ([6]; at 0.5 µM): -20.3% (inactive) | inhibition ([6]; measured here: combination with BGB at IC20, at 0.5 µM): -22.9% | inhibition ([6]; measured here: combination with cisplatin at IC20, at 0.5 µM): -10.2% | inhibition ([7]; at 0.5 µM): -12.4% (inactive) | inhibition ([7]; measured here: combo with BGB at IC20, at 0.5 µM): -18% | inhibition ([7]; measured here: combo with cisplatin at IC20, at 0.5 µM): -15.8% | inhibition ([8]; at 0.5 µM): 2.22% (inactive) | inhibition ([8]; measured here: inhibition with BGB combination, at 0.05 µM): -13.4% | inhibition ([8]; measured here: inhibition with cisplatin combination, at 0.05 µM): -3.75% | inhibition ([9]; at 0.5 µM): -23.2% (inactive) | inhibition [9, 19]: -31.6% | inhibition [9, 20]: -36.7% | inhibition ([10]; at 0.5 µM): -13.3% (inactive) | inhibition ([10]; measured here: BGB combination, at 0.5 µM): -5.37% | inhibition ([10]; measured here: BGB combination, at 5 µM): -8.31% | inhibition ([10]; measured here: cisplatin combination, at 0.5 µM): -39.6% | inhibition ([10]; measured here: cisplatin combination, at 5 µM): -30.4% | inhibition ([11]; BGB combination, concentration series, at 5 µM): -4.79% | inhibition ([11]; at 0.5 µM): 2.12% (inactive) | inhibition ([11]; cisplatin combination, concentration series, at 5 µM): 23.8% | inhibition [12]: 3.51% (inactive) | inhibition ([12]; measured here: combo with BGB IC20): -0.074% | inhibition ([12]; measured here: combo with cisplatin IC20): 5.26% | inhibition ([13]; at 0.5 µM): -15.3% (inactive) | inhibition ([13]; cisplatin combination, at 0.5 µM): -21.1% | inhibition ([13]; cisplatin combination, at 5 µM): -157% | inhibition ([13]; measured here: BGB IC40 combination 0.05 uM, at 0.05 µM): -26.5% | inhibition ([13]; single agent, at 5 µM): -19.8% | inhibition ([14]; at 0.5 µM): -0.47% (inactive) | inhibition ([14]; cisplatin combo, at 5 µM): 8.1% | inhibition ([14]; measured here: BGB IC40 combination, at 0.05 µM): -349% | inhibition [14, 19]: -0.428% | inhibition ([14]; single agent, at 5 µM): -0.98% | inhibition ([15]; at 0.5 µM): 3.16% (inactive) | inhibition [15, 17]: -11.9% | inhibition [15, 18]: 9.28% | inhibition ([15]; single agent, at 0.05 µM): -3.32% | inhibition ([15]; single agent, at 5 µM): 19.3%
